{"source": "PubChem BioAssay (NCATS)", "note": "Values joined by “and” are separate entries in the source; they are usually repeats but may differ in a detail not shown here. Equal values may be shown once. Records with an inconclusive call do not appear. Active and inactive are the calls of the source. Calls come from the whole dose curve; as a rule, active = well fitted inhibition curve with a large enough effect; inconclusive = small, poorly fitted or top-dose-only effect; inactive = flat fitted curve, though single readings scatter."}
{"assay": "P-glycoprotein substrates identified in KB-8-5-11 adenocarcinoma cell line, qHTS therapeutic library screen (AID 1346987); note: nearly all actives have a fitted effect of over 65% in size; note: potency is the fitted concentration of half-maximal effect; for activity change, negative = cytotoxicity: % is set by controls: 0 for no effect and ±100 for the full control effect", "conditions": "KB-8-5-11 (P-gp overexpressing) viability, CellTiter-Glo, 72 h; series mostly up to 44.5 µM; activity change, negative = cytotoxicity: at the top concentration", "outline": "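KB-8-5-11, a colchicine-selected P-gp-overexpressing KB-3-1 subline, was grown without colchicine for the assay. Cells were seeded at 500 cells/well, dosed in concentration-response and incubated 72 h at 37 degree C, 5% CO2. Viability was read by CellTiter-Glo luminescence.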"}
{"compound": "CC1(C)C2CC=C(COC3OC(COC4OCC(O)(CO)C4O)C(O)C(O)C3O)C1C2", "note": "(configuration not stated)", "outcome": "inactive [at 17.3 µM]"}
{"compound": "C[C@@H]1CC[C@]2(C(=O)O[C@@H]3O[C@H](CO)[C@@H](O)[C@H](O)[C@H]3O)CC[C@]3(C)C(=CCC4[C@@]5(C)C[C@@H](O)[C@H](O)[C@](C)(C(=O)O)C5CC[C@]43C)[C@@H]2[C@]1(C)O", "note": "(some centres not stated)", "outcome": "inactive [at 17.3 µM]"}
{"compound": "CC1(C)CC[C@]2(C(=O)O)[C@H](O)C[C@]3(C)C(=CCC4[C@@]5(C)CC[C@H](O[C@@H]6O[C@H](CO[C@@H]7OC[C@H](O)[C@H](O)[C@H]7O[C@@H]7OC[C@@H](O)[C@H](O)[C@H]7O)[C@@H](O)[C@H](O)[C@H]6O[C@@H]6O[C@H](CO)[C@@H](O)[C@H](O)[C@H]6O)C(C)(C)C5CC[C@]43C)[C@@H]2C1", "note": "(some centres not stated)", "activity change, negative = cytotoxicity": "6.47% [at 9.29 µM] (inactive)"}
{"compound": "CC(=O)N1CCc2ccc(O)c(OC3OC(COC4OCC(O)(CO)C4O)C(O)C(O)C3O)c2C1Cc1ccc(O)cc1", "note": "(configuration not stated)", "outcome": "inactive [at 17.3 µM]"}
{"compound": "CN1CCN(c2ccc(C(=O)Nc3n[nH]c4ccc(Cc5cc(F)cc(F)c5)cc34)c(NC3CCOCC3)c2)CC1", "Potency": "16.4 µM (active) and 13 µM (active)"}
{"compound": "COCC1OC(OC(C)(C)C2CCC3(C)C=C(C4CCC5C4(C)CC(O)C4OC(C(C)(C)OC6OC(CO)C(O)C(O)C6NC(C)=O)CCC45C)CCC3O2)C(NC(C)=O)C(O)C1O", "note": "(configuration not stated)", "outcome": "inactive [at 9.29 µM]"}
{"compound": "C=C1C(=O)O[C@@H]2C/C(C)=C\\C(=O)/C=C(\\C)[C@@H](OC(=O)/C(C)=C\\C)[C@H](O)[C@@H]12", "Potency": "4.04 µM (active)"}
{"compound": "C[C@@H]1CC[C@@]2(OC1)O[C@H]1C[C@H]3[C@@H]4CC=C5C[C@@H](O)CC[C@]5(C)[C@H]4CC[C@]3(C)[C@H]1[C@@H]2C", "activity change, negative = cytotoxicity": "-2.19% [at 17.3 µM] (inactive)"}
{"compound": "CN(C)C1CCN(C(=O)c2ccc(NC(=O)Nc3ccc(-c4nc(N5CCOCC5)nc(N5CCOCC5)n4)cc3)cc2)CC1", "activity change, negative = cytotoxicity": "-11.8% (inactive)"}
{"compound": "COC(=O)c1ccc(OC(CO)C(O)c2ccc(O)c(OC)c2)c(OC)c1", "note": "(configuration not stated)", "activity change, negative = cytotoxicity": "-9.24% (inactive)"}
{"compound": "Cc1[nH]nc(C(F)(F)F)c1Cc1sc2c(c1C(=O)N1C[C@](C)(O)CO1)c(=O)n(C)c(=O)n2C(C)C", "activity change, negative = cytotoxicity": "7.5% (inactive)"}
{"compound": "O=C(Nc1nc2ccccc2n1CCc1ccccc1)c1ccccc1", "activity change, negative = cytotoxicity": "-9.76% (inactive)"}
{"compound": "CS(=O)(=O)N1CCC(NC(=O)c2[nH]ncc2NC(=O)c2c(Cl)cccc2Cl)CC1", "Potency": "9.2 µM (active)"}
{"compound": "C[C@@H]1COCCN1c1cc(C2(S(C)(=O)=O)CC2)nc(-c2cccc3[nH]ccc23)n1", "Potency": "1.46 µM (active)"}
{"compound": "CN(C)c1nc(NC2CCC(NCCc3ccc(Br)cc3OC(F)(F)F)CC2)nc2ccccc12", "note": "(configuration not stated)", "Potency": "4.61 µM (active)"}
{"compound": "CC(C)O[C@@H]1O[C@H](CO)[C@@H](O)[C@H](O)[C@H]1O", "activity change, negative = cytotoxicity": "6.53% (inactive)"}
{"compound": "O=C(N/N=C/c1ccc(O)c(O)c1)c1cc2ccccc2cc1O", "activity change, negative = cytotoxicity": "-2.1% [at 17.3 µM] (inactive)"}
{"compound": "CCN1CCN(Cc2ccc(Nc3ncc(F)c(-c4cc(F)c5nc(C)n(C(C)C)c5c4)n3)nc2)CC1", "Potency": "4.11 µM (active)"}
{"compound": "C=C1CCC2C(C)(C(=O)OC)CCCC2(C)C1CCC(C)CC(=O)O", "note": "(configuration not stated)", "outcome": "inactive"}
{"compound": "CC(=O)O[C@H]1C[C@@]2(C)[C@@H](CC[C@H]3[C@@]4(C)C=CC(=O)[C@@H](C)[C@@H]4[C@H](O)C(=O)[C@@]32C)/C1=C(/CCC=C(C)C)C(=O)O", "activity change, negative = cytotoxicity": "-11.8% [at 17.3 µM] (inactive)"}
{"compound": "CO[C@@H](C)Cn1c(=O)n(C)c2cnc3ccc(-c4cncc(C(C)(C)O)c4)cc3c21", "Potency": "0.651 µM (active)"}
{"compound": "CCOc1cc2ncc(C#N)c(Nc3ccc(F)c(Cl)c3)c2cc1NC(=O)/C=C/CN(C)C", "Potency": "3.26 µM (active)"}
{"compound": "CC(CCC1(O)OC2CC3C4CCC5CC(O[C@@H]6O[C@H](CO)[C@@H](O)[C@H](O)[C@H]6O[C@@H]6O[C@@H](C)[C@H](O)[C@@H](O)[C@H]6O)C(O)CC5(C)C4CCC3(C)C2C1C)CO[C@@H]1O[C@H](CO)[C@@H](O)[C@H](O)[C@H]1O", "note": "(some centres not stated)", "activity change, negative = cytotoxicity": "1.44% [at 9.29 µM] (inactive)"}
{"compound": "C/C=C1\\[C@H](O[C@@H]2O[C@H](CO)[C@@H](O)[C@H](O)[C@H]2O)OC=C(C(=O)OC)[C@H]1CC(=O)OC[C@H]1O[C@@H](OCCc2ccc(O)cc2)[C@H](O)[C@@H](O)[C@@H]1O", "activity change, negative = cytotoxicity": "-0.742% [at 17.3 µM] (inactive)"}
{"compound": "O=C(O)Cc1ccc2oc(-c3ccc(NC(=O)/C=C/c4ccc(Br)cc4)c(F)c3)nc2c1", "activity change, negative = cytotoxicity": "-7.12% (inactive)"}
{"compound": "C=C[C@]1(C)C=C2CCC3C(C)(CCC[C@@]3(C)C(=O)O)C2CC1", "note": "(some centres not stated)", "activity change, negative = cytotoxicity": "2.25% (inactive)"}
{"compound": "CC1=CC(=O)CC(C)(CO)C1(O)/C=C/C(C)O[C@@H]1O[C@H](CO)[C@@H](O)[C@H](O)[C@H]1O", "note": "(some centres not stated)", "activity change, negative = cytotoxicity": "3.58% [at 17.3 µM] (inactive)"}
